# Assay results reported in PubChem BioAssay (NCI).
# This is part of a sample that, as a whole, favours compounds with a hit. Of some 83,000 tested, about 20% had one in any assay.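 48-hour exposure, single concentration, 96-well plates; percent growth endpoint where 0 means no net growth. Active: below 10.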 Unmarked numbers belong to inactive results. Active and inactive are the calls of the source.
# Columns and labels:
# Assay in all cases: NCI-60 one-dose screen, 48 h (100 = growth as untreated, 0 = no growth, -100 = all killed)
# Conditions in all cases: 10 µM unless noted
# HCT-15 colon = tested on: HCT-15 colon
# HT29 colon = tested on: HT29 colon
# SNB-75 CNS = tested on: SNB-75 CNS
# SNB-19 CNS = tested on: SNB-19 CNS
# U251 CNS = tested on: U251 CNS
# PC-3 prostate = tested on: PC-3 prostate
# SK-MEL-5 melanoma = tested on: SK-MEL-5 melanoma
# UACC-62 melanoma = tested on: UACC-62 melanoma
# LOX IMVI melanoma = tested on: LOX IMVI melanoma
# SK-MEL-28 melanoma = tested on: SK-MEL-28 melanoma
Compound,growth (HCT-15 colon),growth (HT29 colon),growth (SNB-75 CNS),growth (SNB-19 CNS),growth (U251 CNS),growth (PC-3 prostate),growth (SK-MEL-5 melanoma),growth (UACC-62 melanoma),growth (LOX IMVI melanoma),growth (SK-MEL-28 melanoma)
O=c1ccc2ccc(OCCN3CCCCC3)cc2o1,108%,98.9%,105%,104%,103%,23.5%,107%,94.1%,101%,102%
COc1ccc(Nc2ncc(C#N)c(NCCCNC(=O)C3CCC3)n2)cc1,49.7%,61.9%,58.1%,68.9%,60.1%,71.9%,92%,78.1%,32.6%,103%
COc1cc2c3c(c4c5ccccc5[nH]c4c2c(OC)c1OC)C(=O)N(CCN1CCCCC1)C3=O,-87.2% (active),-39.6% (active),63.5%,30.1%,-60.3% (active),31.3%,31.7%,48.4%,-92% (active),52.2%
O=C(O)c1cn(C2CC2)c2cc(N3CCN(C(=O)N/N=C/c4cccc5ccccc45)CC3)c(F)cc2c1=O,97.9%,105%,97%,85.9%,100%,105%,94%,88.7%,67.8%,98.1%
NC(=O)c1ccccc1OCC(=O)Nc1ccc(Cl)c(Cl)c1,102%,113%,83.3%,93.2%,97.3%,106%,99.9%,83.3%,108%,107%
CCOC(=O)c1nnn(-c2no[n+]([O-])c2-c2ccc(OC)cc2)c1COc1cccc2cccnc12,22.2%,3.79% (active),73.1%,25.2%,14.9%,34.2%,-22.4% (active),8.44% (active),-43.1% (active),58.2%
Cc1cc(NCCCNc2ccnc3cc(Cl)ccc23)nc(Nc2ccc(C(=O)N3CCCCC3)cc2)n1,0.549% (active),-5.41% (active),26.7%,25.6%,-8.28% (active),50.5%,-98.5% (active),-71.2% (active),-77.1% (active),-71.2% (active)
CCCc1cc(=O)oc2c(C(=O)CC(C)C)c(O)c(CC=C(C)C)c(O)c12,16.9%,57.3%,52.6%,21.5%,22.5%,6.87% (active),-45.8% (active),-1.35% (active),33.8%,26.3%
O=S(=O)(Nc1ccc2ccccc2c1)c1ccc(-c2cnc(C3CC3)o2)cc1,31.5%,14.8%,-1.76% (active),35.8%,23.6%,23.4%,28.2%,32.1%,56.9%,64.9%
CCOC(=O)C/C(=N\Nc1cc(=O)[nH]c2ccc(OC)cc12)C(=O)OCC,99.7%,110%,94.6%,100%,106%,89%,99.7%,90.4%,96.6%,99.6%
ClCCn1cnc2c(SCc3ccccc3)ncnc21,33.5%,41.2%,73.9%,50.5%,39.8%,38.4%,57.3%,46.1%,22.3%,78.5%
Fc1ccc2[nH]cc(-c3nc(-c4c[nH]c5c(Cl)nccc45)cs3)c2c1,-39.6% (active),17.5%,49.9%,59.9%,13.8%,31.5%,60.4%,24%,16.2%,43.9%
COc1cc(/C=C/C(=O)c2cc(OC)c(OC)c(OC)c2)ccc1Oc1nc2c(c(=O)n(C)c(=O)n2C)n1C,0.728% (active),-51.1% (active),31%,18.7%,-81.9% (active),7.57% (active),28.9%,-74.1% (active),-81.1% (active),-45.3% (active)
CCCC(=O)NC(c1ccc2c(c1)OCO2)c1cc(Cl)c2cccnc2c1O (stereo not given),30.9%,21.2%,6.73% (active),23.7%,17.3%,34.5%,37.5%,11%,23.4%,46.1%
